Active and inactive are the calls of the source. How the source made its calls: active means hit-call score of the fitted dose curve at least 0.9, where 1 is the maximum; inactive means score below 0.9.
Read-out: Early growth response protein 1 (EGR1) transcription factor, EGR1 (gene 1958)
Test: LTEA_HepaRG_EGR1: Life Technologies and Expression Analysis (LTEA) Assay for Early growth response protein 1 (EGR1) transcription factor using HepaRG (AID 2283490)
Settings: mRNA level, 48 h; actives raise or lower the signal
Experimental: LTEA_HepaRG is a cell based, multiplexed-readout assay that uses HepaRG, a human liver cell line, with measurements taken at 48 hours after chemical dosing on a 96-well plate.LTEA_HepaRG_EGR1 is one of 102 assay component(s) measured in the LTEA HepaRG cell culture assay. It is a marker of Cell proliferation, survival, death.Data from the assay component LTEA_HepaRG_EGR1 was analyzed into 1 endpoint. This assay endpoint, LTEA_HepaRG_EGR1, was analyzed with bidirectional fitting relative to DMSO as the negative control and baseline of activity. Using a type of inducible reporter, measures of mRNA induction for gain or loss-of-signal activity can be used to understand regulation of transcription factor activity. To generalize the intended target to other relatable targets, this assay endpoint is annotated to the dna binding intended target family, where the subfamily is zinc finger.
A total of 1060 chemcials from the ToxCast library were tested in eight-point concentration-response experiments. Cell culture and cytotoxicity assays were conducted at Thermo Fisher Scientific's Custom Services facility (Madison, WI). A single lot of human HepaRG cells (Thermo Fisher Scientific, Frederick, MD) was used for the cell culture experiments. 96-well format collagen type I coated plates of human HepaRG cells were prepared using established methods. Briefly, cryopreserved HepaRG cells were thawed, plated at a density of approximately 100,000 cells/well in HepaRG Thaw, Plate, and General Purpose media (HPRG770, Thermo Fisher Scientific), and incubated for 48 hours. 0.5% DMSO was selected as vehicle control to balance the requisite need of DMSO in HepaRG cultures to maintain differentiation (for example, baseline metabolism, proportions of hepatocytes vs. cholangiocytes), while enabling further hepatic receptor pathway activation (for example, PXR and CAR) in response to chemical exposure. 48 hours after plating, the culture medium was replaced with HepaRG Serum-Free Incudtion Media. Cells were exposed to each test chemical in duplicate and maintained in CO2 incubators for another 48 hours. Chemical plates were thawed to room temperature and 200x concentrations of treatment groups were prepared. 8-point conentration-reponse curves were made with the highest exposure at 100 uM, followed by half-log dilutions, all in 0.5% DMSO. Each test plate contained variouse controls, induction positive controls (1mM phenobarbital), cytotoxicity positive controls ([…] aflatoxin B1), vehicle controls (0.5% DMSO), and total lysis controls (0.5% DMSO). Cell morphology images were taken using an Essen IncuCyte FLR automated microscope, with six 96-well plates imaged in about 24 minutes. Images were captured and exported and JPEG files. Spent culture media was transfered to black-well plates for the LDH assay, and remaining media was sorted at -80 C for later use. Cells were treated with RLT buffer and frozen until shipped for gene expression analysis. Total RNA was isolated from the cell suspension in 75 uL of Buffer RLT (Qiagen, Germantown, MD 20874) by Quintiles/Expression Analysis (Durham, NC) using a custom isolation procedure. Total RNA from each plate well was transferred to a preamplification plate. Fluidigm's 96.96 Dynamic ArrayTM (Fluidigm, Amsterdam, the Netherlands) technology was used for gene expression analyses by quantitative reverse transcription polymerase chain reaction (qRT-PCR, performed by Quintiles/Expression Analysis, Durham, NC)89. Standard TaqManTM Assays (Applied Biosystems/ThermoFisher Scientific, Foster City, CA) were used to assess the expression of 93 genes selected based on their selectivity and sensitivity to important hepatic receptors known to be modulated by environmental chemicals; importance in human hepatocyte functionality; and hepatotoxicity. […]

SMILES	outcome	AC50
CC(O)CO (stereo not given)	inactive	–
Nc1cccc2c(N)cccc12	inactive	–
CCCCCCCCCCCCCCCS(=O)(=O)Oc1ccccc1	inactive	–
Cc1cc(C)c(O)c(C)c1	inactive	–
CC(=O)NC1(c2cccc(F)c2)CCN(CC[C@@]2(c3ccc(Cl)c(Cl)c3)CN(c3ccccc3)C(=O)CO2)CC1	–	72.4 µM (active)
CCCCCCC(=O)O	inactive	–
c1ccc2cc3c(ccc4ccccc43)cc2c1	–	27.9 µM (active)
O=[N+]([O-])c1ccc(O)cc1	inactive	–
CCCOc1sc(C(=O)N2CCC(c3cc(CN)ccc3F)CC2)c(C)c1Br	inactive	–
CN1CCC[C@H]1c1cccnc1	inactive	–
CCCCC(CC)COC(=O)CCCCC(=O)OCc1ccccc1 (stereo not given)	inactive	–
CCc1ccc(CCOc2ccc(CC3SC(=O)NC3=O)cc2)nc1 (stereo not given)	–	15.1 µM (active)
CC#C[C@]1(O)CC[C@H]2[C@@H]3CCC4=CC(=O)CCC4=C3[C@@H](c3ccc(N(C)C)cc3)C[C@@]21C	–	8.69 µM (active)
CCCCC(CC)COC(=O)CCCCC(=O)OCC(CC)CCCC (stereo not given)	inactive	–
Oc1cccc(O)c1	inactive	–
CC(C)(C)CC(C)(C)c1ccc(O)c(-n2nc3ccccc3n2)c1	inactive	–
OCCC(F)(F)C(F)(F)C(F)(F)C(F)(F)C(F)(F)C(F)(F)C(F)(F)C(F)(F)F	inactive	–
c1ccc2c(c1)ccc1ccccc12	inactive	–
C[C@@H]1C[C@H]2[C@@H]3CCC4=CC(=O)C=C[C@]4(C)[C@@]3(F)[C@@H](O)C[C@]2(C)[C@@]1(O)C(=O)COP(=O)(O)O	inactive	–
C#C[C@]1(O)CC[C@H]2[C@@H]3CCC4=CC(=O)CC[C@@H]4[C@H]3CC[C@@]21C	inactive	–

SMILES	outcome	AC50
Cc1oc(-c2ccccc2)nc1CCOc1ccc(C[C@H](Nc2ccccc2C(=O)c2ccccc2)C(=O)O)cc1	–	87.9 µM (active)
Cc1cc(CCN2CCN(c3nsc4ccccc34)CC2)cc2c1NC(=O)CC2(C)C	inactive	–
Oc1cc2ccccc2c2ccccc12	inactive	–
CN1CCN(c2ccccc2/C=C2\SCCN(c3ccc(Cl)c(Cl)c3)C2=O)CC1	–	83 µM (active)
O=C(O)Cc1cc(I)c(Oc2cc(I)c(O)c(I)c2)c(I)c1	–	51.6 µM (active)
CCN(CC)CCNc1ccc(CNC=O)c2sc3ccc(OC)cc3c(=O)c12	–	88.2 µM (active)
CN(C)C=O	inactive	–
COc1ccc([N+](=O)[O-])cc1N	inactive	–
CC[C@H](C)[C@@H](C(=O)O)n1sc2ccccc2c1=O	inactive	–
O=c1c(-c2ccc(O)cc2)coc2cc(O)ccc12	inactive	–
O=C(OCCOCCOC(=O)c1ccccc1)c1ccccc1	inactive	–
CC(C)(C)c1ccc(O)c(C(C)(C)C)c1	inactive	–
CC(C)CCCCCCOC(=O)CCCCC(=O)OCCCCCCC(C)C	inactive	–
CC(C)(C)c1cc(C(C)(C)C)c(O)c(C(C)(C)C)c1	inactive	–
NC(=O)N(O)[C@@H]1C=C[C@H](Oc2cccc(Oc3ccc(F)cc3)c2)C1	–	12.7 µM (active)
CCOC(=O)CC(O)(CC(=O)OCC)C(=O)OCC	inactive	–
CCC(=C(c1ccc(O)cc1)c1ccc(OCCN(C)C)cc1)c1ccccc1	–	76.5 µM (active)
COCC(C)OCC(C)O (stereo not given)	inactive	–
OCCC(F)(F)C(F)(F)C(F)(F)C(F)(F)C(F)(F)C(F)(F)F	inactive	–
OC1CCC(C2CCCCC2)CC1 (stereo not given)	inactive	–
